A short description of assay [1]: TOX21_p53_BLA_p2_viability: Viability Assessment in the Tox21 HCT-116 p53 Agonism Beta-lactamase Assay, Phase 2 (AID 2283591).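 Also: compound exposure lasted 16 h at 37 °C; actives lower the ATP signal meaning cytotoxicity.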 An outline of the steps:
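HCT-116 p53-bla cells (4000/well) rested 5 h at 37C, then received compounds in DMSO (217-fold dilution) for 16 h at 37C, 5% CO2. After the CCF4 read, CellTiter-Glo was added; ATP luminescence was read after 30 min at room temperature.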

Assay [2] has as its target Cellular tumor antigen p53 (Homo sapiens) (UniProt P04637). Description: TOX21_p53_BLA_p2_ratio: Tox21 HCT-116 p53 Agonism Beta-lactamase Assay, Ratio, Phase 2 (AID 2283592). An outline of the steps:
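In this cell-based reporter format, HCT116 cells were dosed with chemicals delivered from DMSO by 217-fold dilution and incubated 16 h at 37C. Emission at 460 and 530 nm after 2 h CCF4-AM loading provided the ratio, fitted upward versus DMSO.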

The nature of assay [3]: TOX21_p53_BLA_p3_viability: Viability Assessment in the Tox21 HCT-116 p53 Agonism Beta-lactamase Assay, Phase 3 (AID 2283593).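 Also: cells exposed to compound for 16 h before reading.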 An outline of the steps: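 HCT-116 cells (4000/well) rested 5 h at 37C, then got DMSO compounds by pin tool (217-fold dilution) for 16 h at 37C, 5% CO2. After the bla read, CellTiter-Glo was added and luminescence read at 30 min, room temperature.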

Assay [4] has as its target Cellular tumor antigen p53 (Homo sapiens) (UniProt P04637). Description: TOX21_p53_BLA_p3_ratio: Tox21 HCT-116 p53 Agonism Beta-lactamase Assay, Ratio, Phase 3 (AID 2283596). An outline of the steps:
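HCT116 p53-bla cells (4000/well) given compound in DMSO (217-fold dilution) after 5 h, incubated 16 h at 37C. CCF4-AM substrate 2 h at room temperature; 460/530 nm emission ratio, gain fitted against DMSO.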

Assay [5] is described as follows: TOX21_p53_BLA_p4_viability: Viability Assessment in the Tox21 HCT-116 p53 Agonism Beta-lactamase Assay, Phase 4 (AID 2283597).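 Also: hits lower the luminescence signal meaning cytotoxicity.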 An outline of the steps:
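We seeded HCT116 p53 reporter cells at 4000/well and waited 5 h. We then added compounds in DMSO at a 217-fold dilution and incubated for 16 h. Viability was read as CellTiter-Glo luminescence after 30 min at RT.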

The target of assay [6] is Cellular tumor antigen p53 (Homo sapiens) (UniProt P04637). Description: TOX21_p53_BLA_p5_ratio: Tox21 HCT-116 p53 Agonism Beta-lactamase Assay, Ratio, Phase 5 (AID 2283599). An outline of the steps: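 HCT-116 cells carrying a p53-inducible beta-lactamase reporter were seeded at 4000 cells/well and dosed after 5 h with compound in DMSO (217-fold dilution). After 16 h at 37C, CCF4-AM substrate was added for 2 h, and the 460/530 nm emission ratio was scored as gain-of-signal versus DMSO.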
Chain of Cellular tumor antigen p53 (Homo sapiens) (P04637 whole entry, looked up): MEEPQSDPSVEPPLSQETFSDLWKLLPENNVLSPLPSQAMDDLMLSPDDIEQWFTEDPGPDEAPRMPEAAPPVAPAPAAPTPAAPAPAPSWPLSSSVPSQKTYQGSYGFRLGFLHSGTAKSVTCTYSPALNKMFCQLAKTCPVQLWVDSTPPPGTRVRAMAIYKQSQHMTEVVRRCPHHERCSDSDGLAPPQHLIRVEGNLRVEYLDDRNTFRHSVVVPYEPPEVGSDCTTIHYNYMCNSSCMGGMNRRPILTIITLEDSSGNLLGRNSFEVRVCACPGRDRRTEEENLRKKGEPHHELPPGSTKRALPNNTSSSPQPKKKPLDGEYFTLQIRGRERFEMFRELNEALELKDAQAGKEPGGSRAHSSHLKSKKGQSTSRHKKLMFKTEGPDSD

Assay [7] has the same target. Description: TOX21_p53_BLA_p4_ratio: Tox21 HCT-116 p53 Agonism Beta-lactamase Assay, Ratio, Phase 4 (AID 2283601). An outline of the steps:
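HCT116 cells carrying an inducible beta-lactamase reporter were plated at 4000 cells/well, rested 5 h, then exposed to compounds in DMSO (217-fold dilution) for 16 h at 37C. CCF4-AM substrate was loaded 2 h at room temperature; 460/530 nm emission ratio scored gain-of-signal versus DMSO.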

Assay [8] is described as follows: TOX21_p53_BLA_p5_viability: Viability Assessment in the Tox21 HCT-116 p53 Agonism Beta-lactamase Assay, Phase 5 (AID 2283600). An outline of the steps: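 Compounds, pinned from DMSO at 217-fold dilution, were left on the cells for 16 h. The viability endpoint was ATP content measured by CellTiter-Glo luminescence, where falling signal reflects cytotoxicity.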

For 14 compounds, outcome and AC50 results are on record in PubChem BioAssay (EPA / NIEHS).

Results filed as inconclusive are left out. Active and inactive are the calls of the source. The calls were made as follows: active = hit-call score of the fitted dose curve at least 0.9, where 1 is the maximum; inconclusive = response in the unintended direction; inactive = score below 0.9.

Take `O=C(O)c1cc(-c2ccc(F)cc2F)ccc1O`: the outcome in assay [1], in assay [2], in assay [3], in assay [4], in assay [5] and in assay [6] was inactive. In assay [7], the result was inactive.

For the compound `OCC(O)CS` (stereo not given), the outcome in assay [1], in assay [2], in assay [3], in assay [4], in assay [5] and in assay [6] was inactive. Further, in assay [7], the outcome was inactive.

As to `CN(C)CCCCl`, the compound was called inactive in assay [1], in assay [2], in assay [3], in assay [4], in assay [5] and in assay [6]. In addition, the outcome in assay [7] was inactive.

Turning to `O=Cc1cc2ccccc2o1`, the result in assay [1], in assay [2], in assay [3], in assay [4], in assay [5] and in assay [6] was inactive. In assay [7], the outcome was inactive.

Turning to `Cc1ccsc1/C=C/C1=NCCCN1C`, the call in assay [1], in assay [2], in assay [3], in assay [4], in assay [5] and in assay [6] was inactive. In assay [7], the outcome was inactive.

In the case of `CCCCC[C@H](O)/C=C/[C@@H]1[C@H]2C/C(=C/CCCC(=O)O)O[C@H]2C[C@H]1O`, the compound was called inactive in assay [1], in assay [2], in assay [3], in assay [4], in assay [5] and in assay [6]. Further, the result in assay [7] was inactive.

As for `CNC(=O)c1ccccc1Sc1ccc2c(/C=C/c3ccccn3)n[nH]c2c1`, the outcome in assay [1], in assay [3] and in assay [5] was inactive. For the same compound, the AC50 in assay [2] is 922 nM (active); in assay [4] it was 1.02 µM (active); in assay [6] it was 894 nM (active); in assay [7], 738 nM (active).

As to `CC(O)C(CO)C(C)O` (stereo not given), the compound was called inactive in assay [1], in assay [2], in assay [3], in assay [4], in assay [5] and in assay [8]. For the same compound, the outcome in assay [7] was inactive.

`COC(=O)c1ccc(C(=O)O)cc1`: the result in assay [1], in assay [2], in assay [3], in assay [4], in assay [5] and in assay [8] was inactive. The outcome in assay [7] was inactive.

Regarding `Cc1ccc2c(n1)Oc1ccc(C(C)C(=O)OCC(=O)N(C)C)cc1C2` (stereo not given), the outcome in assay [1], in assay [2], in assay [3], in assay [4], in assay [5] and in assay [8] was inactive.

Take `CNCCCCOc1ccccc1Cc1ccccc1`: the call in assay [1], in assay [2], in assay [3], in assay [4] and in assay [8] was inactive. Also, in assay [5], the concentration at half-maximal activity (AC50) was 36.4 µM (active).

On to `Cc1cccc(C)c1NC(=O)c1ccccc1C(=O)O`, for which the outcome in assay [1], in assay [2], in assay [3], in assay [4], in assay [5] and in assay [8] was inactive. Moreover, the outcome in assay [7] was inactive.

With `C[N+]1(C)CCC(=C(c2ccccc2)c2ccccc2)CC1`, the call in assay [1], in assay [2], in assay [3], in assay [4], in assay [5] and in assay [8] was inactive.

With `CCCCCCCCS(=O)(=O)Cl`, the compound was classed as inactive in assay [1], in assay [2], in assay [3], in assay [4], in assay [5] and in assay [8]. In addition, the result in assay [7] was inactive.
